# Results taken from PMC11574364.
# What was measured:
# Test in all cases: protein domain microarray probed with biotinylated miRNA; Domain array: 20 mM Tris-HCl pH 7.4, 200 mM KCl, 0.2 mM EDTA, 0.05% NP40, 2 ug/ul heparin, overnight 4 C. ORF array: PBS pH 7.0 with RNase inhibitor, 100 ng RNA; high values mean tight binding
# Settings in all cases: ssRNA
# NOVA2(3) = molecular target: T1, NOVA2(3) (Homo sapiens, UniProt Q9UNW9)
# T1 sequence: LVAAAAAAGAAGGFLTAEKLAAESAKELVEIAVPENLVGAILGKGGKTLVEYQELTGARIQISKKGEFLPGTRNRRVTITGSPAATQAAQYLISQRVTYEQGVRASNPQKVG
# RNPC3(2) = molecular target: T2, RNPC3(2) (Homo sapiens, UniProt Q96LT9)
# T2 sequence: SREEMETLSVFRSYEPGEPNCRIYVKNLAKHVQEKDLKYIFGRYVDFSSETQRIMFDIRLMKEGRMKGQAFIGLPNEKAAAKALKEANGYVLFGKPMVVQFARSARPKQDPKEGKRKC
# RBMXL1 = RBMXL1 (Homo sapiens, UniProt Q96E39)
# RBM38 = molecular target: T3, RBM38 (Homo sapiens, UniProt Q9H0Z9)
# T3 sequence: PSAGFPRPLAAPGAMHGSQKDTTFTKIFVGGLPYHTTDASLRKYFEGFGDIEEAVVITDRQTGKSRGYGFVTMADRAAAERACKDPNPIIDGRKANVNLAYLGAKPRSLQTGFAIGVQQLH
# IGF2BP2(3-4) = IGF2BP2(3-4) (Homo sapiens, UniProt Q9Y6M1)
# SETD1A = SETD1A (Homo sapiens, UniProt O15047)
# IGF2BP1(3-4) = IGF2BP1(3-4) (Homo sapiens, UniProt Q9NZI8)
# VIGILIN(6-10) = VIGILIN(6-10) (Homo sapiens, UniProt Q00341)
# RBM18 = molecular target: T4, RBM18 (Homo sapiens, UniProt Q96H35)
# T4 sequence: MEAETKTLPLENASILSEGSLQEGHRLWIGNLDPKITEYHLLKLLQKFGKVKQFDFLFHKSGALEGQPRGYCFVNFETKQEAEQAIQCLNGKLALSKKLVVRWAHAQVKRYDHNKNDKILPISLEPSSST
# VIGILIN(1-5) = VIGILIN(1-5) (Homo sapiens, UniProt Q00341)
# RBMX = RBMX (Homo sapiens, UniProt P38159)
# IGF2BP3(1-2) = IGF2BP3(1-2) (Homo sapiens, UniProt O00425)
# RBM24 = molecular target: T5, RBM24 (Homo sapiens, UniProt Q9BX46)
# T5 sequence: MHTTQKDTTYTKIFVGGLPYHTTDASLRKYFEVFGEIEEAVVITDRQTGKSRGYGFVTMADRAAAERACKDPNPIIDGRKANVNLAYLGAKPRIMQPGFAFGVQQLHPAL
# TNRC4(3) = TNRC4(3) (Homo sapiens, UniProt Q5SZQ8)
# RBM44 = molecular target: T6, RBM44 (Homo sapiens, UniProt Q6ZP01)
# T6 sequence: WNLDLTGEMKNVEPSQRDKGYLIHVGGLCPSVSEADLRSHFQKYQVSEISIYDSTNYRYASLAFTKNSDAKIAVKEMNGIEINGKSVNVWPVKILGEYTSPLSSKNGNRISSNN
# STAU1(2) = STAU1(2) (Homo sapiens, UniProt O95793)
# DUS2L = molecular target: T7, DUS2L (Homo sapiens, UniProt Q9NX74)
# T7 sequence: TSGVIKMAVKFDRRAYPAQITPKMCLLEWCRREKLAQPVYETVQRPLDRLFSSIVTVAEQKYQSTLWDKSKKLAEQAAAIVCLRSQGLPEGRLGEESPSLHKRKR
# NFAT90(2)/ILF3 = molecular target: T8, NFAT90(2)/ILF3 (Homo sapiens, UniProt Q12906)
# T8 sequence: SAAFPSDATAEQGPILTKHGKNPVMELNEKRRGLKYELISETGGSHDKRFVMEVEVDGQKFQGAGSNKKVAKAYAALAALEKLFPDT
# STAU2(1-2) = molecular target: T9, STAU2(1-2) (Homo sapiens, UniProt Q9NUL3)
# T9 chain: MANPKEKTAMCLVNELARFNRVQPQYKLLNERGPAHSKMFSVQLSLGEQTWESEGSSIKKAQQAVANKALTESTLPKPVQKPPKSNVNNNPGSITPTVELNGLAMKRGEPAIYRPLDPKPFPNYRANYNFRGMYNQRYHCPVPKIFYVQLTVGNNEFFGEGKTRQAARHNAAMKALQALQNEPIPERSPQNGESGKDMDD
# YTHDF2 = molecular target: T10, YTHDF2 (Homo sapiens, UniProt Q9Y5A9)
# T10 sequence: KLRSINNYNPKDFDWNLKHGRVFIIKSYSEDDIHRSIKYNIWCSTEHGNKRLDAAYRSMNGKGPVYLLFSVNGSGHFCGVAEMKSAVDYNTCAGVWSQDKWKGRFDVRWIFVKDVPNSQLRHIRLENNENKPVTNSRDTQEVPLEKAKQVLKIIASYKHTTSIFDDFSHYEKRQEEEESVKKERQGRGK
# Chain of RBMX (P38159 1-110): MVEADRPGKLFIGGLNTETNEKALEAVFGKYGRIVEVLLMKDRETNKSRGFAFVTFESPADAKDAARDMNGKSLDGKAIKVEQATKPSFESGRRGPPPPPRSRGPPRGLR
# Chain of RBMXL1 (Q96E39 1-110): as the sequence (P38159 1-110) above, with A26T, M40I, S91R, R94H, L109F, R110G counted along it
# Chain of IGF2BP2(3-4) (Q9Y6M1 410-599): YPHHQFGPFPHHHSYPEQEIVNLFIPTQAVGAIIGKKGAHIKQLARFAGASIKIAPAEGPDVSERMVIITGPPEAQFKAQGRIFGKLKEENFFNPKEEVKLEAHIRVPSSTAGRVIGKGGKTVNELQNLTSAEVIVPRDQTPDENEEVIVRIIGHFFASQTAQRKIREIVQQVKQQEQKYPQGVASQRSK
# Chain of IGF2BP1(3-4) (Q9NZI8 388-577): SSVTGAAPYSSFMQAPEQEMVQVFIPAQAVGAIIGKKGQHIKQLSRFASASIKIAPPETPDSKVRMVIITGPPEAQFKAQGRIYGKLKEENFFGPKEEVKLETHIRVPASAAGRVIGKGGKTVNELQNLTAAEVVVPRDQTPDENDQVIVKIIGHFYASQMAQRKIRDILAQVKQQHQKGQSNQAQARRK
# Chain of VIGILIN(6-10) (Q00341 495-900): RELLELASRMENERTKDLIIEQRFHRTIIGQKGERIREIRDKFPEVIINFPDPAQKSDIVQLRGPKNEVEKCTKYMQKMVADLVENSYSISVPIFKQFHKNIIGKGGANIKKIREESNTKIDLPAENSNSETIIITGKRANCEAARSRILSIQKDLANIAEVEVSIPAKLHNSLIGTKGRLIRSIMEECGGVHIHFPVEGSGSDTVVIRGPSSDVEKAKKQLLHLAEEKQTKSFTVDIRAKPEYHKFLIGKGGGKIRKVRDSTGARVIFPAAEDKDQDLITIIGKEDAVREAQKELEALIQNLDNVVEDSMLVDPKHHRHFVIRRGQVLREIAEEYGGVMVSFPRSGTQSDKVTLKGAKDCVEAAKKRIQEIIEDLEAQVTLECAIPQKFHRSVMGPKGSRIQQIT
# Chain of STAU1(2) (O95793 164-271): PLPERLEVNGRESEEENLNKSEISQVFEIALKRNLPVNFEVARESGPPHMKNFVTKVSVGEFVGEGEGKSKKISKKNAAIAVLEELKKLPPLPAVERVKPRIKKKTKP
# Chain of TNRC4(3) (Q5SZQ8 351-465): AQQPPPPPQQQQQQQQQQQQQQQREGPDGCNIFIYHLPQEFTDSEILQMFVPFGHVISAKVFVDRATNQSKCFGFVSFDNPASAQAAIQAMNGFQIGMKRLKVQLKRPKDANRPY
# Chain of IGF2BP3(1-2) (O00425 178-364): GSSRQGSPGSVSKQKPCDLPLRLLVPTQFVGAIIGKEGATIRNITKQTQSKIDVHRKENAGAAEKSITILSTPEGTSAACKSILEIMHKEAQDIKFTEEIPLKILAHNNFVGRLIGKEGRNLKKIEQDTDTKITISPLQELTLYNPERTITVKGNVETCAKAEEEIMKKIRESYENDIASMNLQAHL
# Chain of VIGILIN(1-5) (Q00341 138-534): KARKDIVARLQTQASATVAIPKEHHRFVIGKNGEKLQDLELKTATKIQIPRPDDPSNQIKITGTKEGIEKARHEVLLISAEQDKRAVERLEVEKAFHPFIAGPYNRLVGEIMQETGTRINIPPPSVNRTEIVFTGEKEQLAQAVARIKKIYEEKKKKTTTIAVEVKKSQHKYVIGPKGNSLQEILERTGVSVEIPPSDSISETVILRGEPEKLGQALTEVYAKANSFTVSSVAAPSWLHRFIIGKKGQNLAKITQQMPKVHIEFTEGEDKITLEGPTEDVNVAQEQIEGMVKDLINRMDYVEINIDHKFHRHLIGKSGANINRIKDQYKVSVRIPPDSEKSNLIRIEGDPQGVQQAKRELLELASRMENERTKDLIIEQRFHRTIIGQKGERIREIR
# Chain of SETD1A (O15047 60-200): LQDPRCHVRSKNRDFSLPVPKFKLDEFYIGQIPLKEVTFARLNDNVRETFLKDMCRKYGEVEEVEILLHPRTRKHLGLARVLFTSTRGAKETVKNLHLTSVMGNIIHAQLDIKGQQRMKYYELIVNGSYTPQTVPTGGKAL
Sequence,binding signal (NOVA2(3)) [fluorescence intensity],binding signal (RNPC3(2)) [fluorescence intensity],binding signal (RBMXL1) [fluorescence intensity],binding signal (RBM38) [fluorescence intensity],binding signal (IGF2BP2(3-4)) [fluorescence intensity],binding signal (SETD1A) [fluorescence intensity],binding signal (IGF2BP1(3-4)) [fluorescence intensity],binding signal (VIGILIN(6-10)) [fluorescence intensity],binding signal (RBM18) [fluorescence intensity],binding signal (VIGILIN(1-5)) [fluorescence intensity],binding signal (RBMX) [fluorescence intensity],binding signal (IGF2BP3(1-2)) [fluorescence intensity],binding signal (RBM24) [fluorescence intensity],binding signal (TNRC4(3)) [fluorescence intensity],binding signal (RBM44) [fluorescence intensity],binding signal (STAU1(2)) [fluorescence intensity],binding signal (DUS2L) [fluorescence intensity],binding signal (NFAT90(2)/ILF3) [fluorescence intensity],binding signal (STAU2(1-2)) [fluorescence intensity],binding signal (YTHDF2) [fluorescence intensity]
UGAGGUAGUAGGUUGUAUAGUU,49.4 ± 3.28,32.3 ± 6.65,300 ± 36.4,631 ± 19.8,412 ± 46,36 ± 1.17,262 ± 8.37,26.1 ± 2.47,110 ± 9.81,86.5 ± 26.5,216 ± 27.7,21.2 ± 1.65,596 ± 24,69.3 ± 14.8,20.7 ± 0.276,,,,,
UGAGGUAGUAGGUUGUGUGGUU,271 ± 8.31,301 ± 43.8,981 ± 17.4,1950 ± 73.9,1420 ± 38.2,213 ± 11.9,1118 ± 5.57,498 ± 6.91,312 ± 45.3,622 ± 17.6,721 ± 26,61.2 ± 7.31,1780 ± 28.1,324 ± 34.8,,123 ± 31.3,76.1 ± 2.55,45.6 ± 4.09,148.7 ± 0.905,90.3 ± 14.1
CAGUGCAAUGAUGAAAGGGCAU,508 ± 29.8,138 ± 35.8,1000 ± 56.8,1690 ± 55.6,904 ± 85.6,64.7 ± 9.41,436 ± 8.23,43.4 ± 1.94,248.1 ± 1.58,156 ± 8.85,686 ± 37.1,43.1 ± 3.58,1450 ± 56.8,85.6 ± 1,21.2 ± 0.735,23.7 ± 6.78,,23 ± 0.905,39.2 ± 1.2,30.8 ± 0.523
UGAGGUAGUAGGUUGUAUGGUU,144 ± 61.5,130 ± 69.7,805 ± 10.1,1540 ± 34.6,1720 ± 120,99.9 ± 23.9,1615 ± 5.45,270 ± 12.9,291 ± 10.4,454 ± 17.2,571 ± 25,34.3 ± 8.59,1340 ± 23.1,333 ± 23.4,24.5 ± 2.6,78.8 ± 6.29,47.2 ± 5.46,27.3 ± 2.02,74.1 ± 4.8,72.2 ± 12.5
UAGCUUAUCAGACUGAUGUUGA,63.2 ± 4.35,72.3 ± 78,96.9 ± 4.67,1790 ± 23.9,59.8 ± 2.54,23.2 ± 2.69,22 ± 1.81,,72.6 ± 4.62,20.4 ± 2.57,71.4 ± 18,,1720 ± 109,25 ± 0.665,,,,,20.4 ± 2.26,
AGAGGUAGUAGGUUGCAUAGUU,1853 ± 17.2,168 ± 44.9,1390 ± 47.7,2315 ± 13.9,1780 ± 95.8,95.585 ± 0.0212,955 ± 10.5,91.1 ± 6.12,316 ± 12.6,173 ± 11.1,963 ± 66.7,44.2 ± 2.91,1891 ± 18.8,191 ± 21.4,,52.2 ± 5.35,25.82 ± 0.0919,21.9 ± 1.63,53.6 ± 0.792,38.4 ± 3.27
